According to PubChem BioAssay (EPA / NIEHS):
A structure can be active in one record and inactive in another. Active and inactive are the calls of the source. The calls were made as follows: active = hit-call score of the fitted dose curve at least 0.9, where 1 is the maximum; inactive = score below 0.9.

Columns and labels:
[1] = read-out: Intercellular Adhesion Molecule 1 (ICAM1), ICAM1 (gene 3383); assay: BSK_BF4T_ICAM1: BioMAP Diversity Plus: BF4T Assay for Intercellular Adhesion Molecule 1 (ICAM1) Biomarker Activity (AID 2284260); details: primary human bronchial epithelial cells with fibroblasts
How it was run: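 ICAM-1 levels measured by ELISA after 24 h chemical treatment of bronchial epithelial cell/dermal fibroblast co-cultures, read against DMSO baseline. Overt cytotoxicity checked in parallel cultures by sulforhodamine B staining.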

[2] = read-out: Interleukin-8 (IL8), CXCL8 (gene 3576); assay: BSK_MyoF_IL8: BioMAP Diversity Plus: MyoF Assay for Interleukin-8 (IL8) Biomarker Activity (AID 2284261); details: primary human lung fibroblasts
How it was run: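 Lung fibroblasts (human primary) → chemical exposure → 24 h → IL-8 measured by ELISA. Signal increase scored versus DMSO control.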

[3] = read-out: Interleukin-8 (IL8), CXCL8 (gene 3576); assay: BSK_BF4T_IL8: BioMAP Diversity Plus: BF4T Assay for Interleukin-8 (IL8) Biomarker Activity (AID 2284263); details: primary human bronchial epithelial cells with fibroblasts
How it was run: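 Human bronchial epithelial cells with dermal fibroblasts co-culture; IL-8 measured by ELISA 24 hours after dosing, fitted vs DMSO. Cytotoxicity tracked in parallel cultures by SRB total-protein staining.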

[4] = read-out: Interleukin-1 alpha (IL1a), IL1A (gene 3552); assay: BSK_BF4T_IL1a: BioMAP Diversity Plus: BF4T Assay for Interleukin-1 alpha (IL1a) Biomarker Activity (AID 2284264); details: primary human bronchial epithelial cells with fibroblasts
How it was run: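 ELISA read-out of IL-1α from bronchial epithelial cell/dermal fibroblast co-cultures 24 h after compound addition. Increases scored against DMSO negative control. Cytotoxicity monitored by sulforhodamine B staining of parallel cultures.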

[5] = read-out: Decorin, DCN (gene 1634); assay: BSK_MyoF_Decorin: BioMAP Diversity Plus: MyoF Assay for Decorin Biomarker Activity (AID 2284265); details: primary human lung fibroblasts
How it was run: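 ELISA readout of decorin, 24 h post-dosing; primary human lung fibroblast (MyoF) culture; gain-of-signal fit vs DMSO baseline.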

[6] = read-out: KRT18 (gene 3875); assay: BSK_BF4T_Keratin818: BioMAP Diversity Plus: BF4T Assay for Keratin 818 Biomarker Activity (AID 2284266); details: primary human bronchial epithelial cells with fibroblasts
How it was run: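 Keratin 8/18 levels quantified by ELISA after 24 h chemical treatment of bronchial epithelial cell/dermal fibroblast co-cultures, fitted in positive direction relative to DMSO. Parallel SRB staining tracks overt cytotoxicity.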

[7] = BSK_MyoF_SRB: Viability Assessment in the BioMAP Diversity Plus: MyoF Assay (AID 2284267); details: primary human lung fibroblasts;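 also: total protein by SRB absorbance in parallel cultures as cytotoxicity measure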
How it was run: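 Lung fibroblast cultures, 24 h post-dose; fix 10% TCA, stain 0.1% SRB, read 560 nm. Signal = total protein as cytotoxicity measure; fitted relative to DMSO negative control.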

[8] = read-out: TIMP metallopeptidase inhibitor 1 (TIMP1), TIMP1 (gene 7076); assay: BSK_MyoF_TIMP1: BioMAP Diversity Plus: MyoF Assay for TIMP metallopeptidase inhibitor 1 (TIMP1) Biomarker Activity (AID 2284269); details: primary human lung fibroblasts
How it was run: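 TIMP-1 levels were determined by ELISA in human lung fibroblasts treated for 24 h. DMSO served as negative control and baseline for upward curve fitting.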

[9] = read-out: Matrix Metallopeptidase 3 (MMP3), MMP3 (gene 4314); assay: BSK_BF4T_MMP3: BioMAP Diversity Plus: BF4T Assay for Matrix Metallopeptidase 3 (MMP3) Biomarker Activity (AID 2284271); details: primary human bronchial epithelial cells with fibroblasts
How it was run: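 MMP-3 level read by ELISA after 24 h chemical exposure of bronchial epithelial cell/dermal fibroblast co-cultures, fitted upward relative to DMSO. Parallel cultures stained with 0.1% SRB after TCA fixation gauge overt cytotoxicity.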

[10] = read-out: Tissue plasminogen activator (tPA), PLAT (gene 5327); assay: BSK_BF4T_tPA: BioMAP Diversity Plus: BF4T Assay for Tissue plasminogen activator (tPA) Biomarker Activity (AID 2284272); details: primary human bronchial epithelial cells with fibroblasts
How it was run: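 tPA level quantified by ELISA at 24 h post-treatment in bronchial epithelial/dermal fibroblast co-cultures, gain of signal scored against DMSO baseline. Parallel cultures stained with 0.1% SRB (560 nm) to flag overt cytotoxicity.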

[11] = read-out: Plasminogen Activator Inhibitor-1 (PAI1), SERPINE1 (gene 5054); assay: BSK_BF4T_PAI1: BioMAP Diversity Plus: BF4T Assay for Plasminogen Activator Inhibitor-1 (PAI1) Biomarker Activity (AID 2284273); details: primary human bronchial epithelial cells with fibroblasts
How it was run: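 PAI-1 levels quantified by ELISA 24 h post-dosing in bronchial epithelial cell plus dermal fibroblast cultures. Signal gain referenced to DMSO baseline. Sulforhodamine B total-protein staining of parallel wells checked cytotoxicity.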

[12] = BSK_BF4T_SRB: Viability Assessment in the BioMAP Diversity Plus: BF4T Assay (AID 2284274); details: primary human bronchial epithelial cells with fibroblasts
How it was run: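 Cytotoxicity measured as total protein: cells fixed with 10% TCA, stained with 0.1% SRB, read at 560 nm. Bronchial epithelial/dermal fibroblast co-culture, 24 h after dosing, with positive-direction fitting relative to DMSO.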

[13] = read-out: urokinase Plasminogen Activator (uPA), PLAU (gene 5328); assay: BSK_BF4T_uPA: BioMAP Diversity Plus: BF4T Assay for urokinase Plasminogen Activator (uPA) Biomarker Activity (AID 2284275); details: primary human bronchial epithelial cells with fibroblasts
How it was run: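 uPA levels measured by ELISA at 24 hours in BF4T cultures (bronchial epithelial cells plus dermal fibroblasts) and compared with DMSO; cytotoxicity tracked in parallel cultures by sulforhodamine B staining.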

[14] = read-out: Matrix Metallopeptidase 9 (MMP9), MMP9 (gene 4318); assay: BSK_BF4T_MMP9: BioMAP Diversity Plus: BF4T Assay for Matrix Metallopeptidase 9 (MMP9) Biomarker Activity (AID 2284276); details: primary human bronchial epithelial cells with fibroblasts
How it was run: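 MMP-9 levels were measured by ELISA after 24 h exposure of bronchial epithelial cell/dermal fibroblast co-cultures, with DMSO as baseline. Parallel cultures were stained with 0.1% SRB after TCA fixation, read at 560 nm, to flag overt cytotoxicity.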

[15] = read-out: Interleukin-8 (IL8), CXCL8 (gene 3576); assay: BSK_IMphg_IL8: BioMAP Diversity Plus: IMphg Assay for Interleukin-8 (IL8) Biomarker Activity (AID 2284277); details: primary human endothelial cells with macrophages
How it was run: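 IL-8 levels were measured by ELISA 24 h after dosing in primary human venular endothelial cell–macrophage cultures, referenced to DMSO; parallel SRB staining monitored overt cytotoxicity.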

[16] = read-out: Intercellular Adhesion Molecule 1 (ICAM1), ICAM1 (gene 3383); assay: BSK_BE3C_ICAM1: BioMAP Diversity Plus: BE3C Assay for Intercellular Adhesion Molecule 1 (ICAM1) Biomarker Activity (AID 2284278); details: primary human bronchial epithelial cells;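 also: cell-surface ICAM-1 protein level quantified by ELISA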
How it was run: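 ELISA read-out of ICAM-1 on human lung bronchial epithelial primary cells, 24 h post-dosing; positive-direction curve fit, DMSO = baseline. SRB total-protein staining of parallel cultures flagged overt cytotoxicity.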

[17] = read-out: Interferon-inducible T-cell alpha chemoattractant (ITAC), CXCL11 (gene 6373); assay: BSK_BE3C_ITAC: BioMAP Diversity Plus: BE3C Assay for Interferon-inducible T-cell alpha chemoattractant (ITAC) Biomarker Activity (AID 2284279); details: primary human bronchial epithelial cells
How it was run: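 The assay measures I-TAC levels by ELISA in human primary bronchial epithelial cell cultures 24 hours after chemical treatment. Values reflect signal increase over the DMSO baseline.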

[18] = read-out: Matrix Metallopeptidase 1 (MMP1), MMP1 (gene 4312); assay: BSK_MyoF_MMP1: BioMAP Diversity Plus: MyoF Assay for Matrix Metallopeptidase 1 (MMP1) Biomarker Activity (AID 2284268); details: primary human lung fibroblasts
How it was run: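 Cells: human lung fibroblasts. Exposure: 24 h chemical dosing. Detection: ELISA for MMP1. Analysis: upward fitting against DMSO negative control.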

[19] = read-out: Matrix Metallopeptidase 1 (MMP1), MMP1 (gene 4312); assay: BSK_BF4T_MMP1: BioMAP Diversity Plus: BF4T Assay for Matrix Metallopeptidase 1 (MMP1) Biomarker Activity (AID 2284270); details: primary human bronchial epithelial cells with fibroblasts
How it was run: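 MMP-1 quantified by ELISA in primary human bronchial epithelial/dermal fibroblast co-cultures, 24 hours post-dosing, with DMSO as baseline; parallel sulforhodamine B staining (560 nm) tracks overt cytotoxicity.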

[20] = read-out: CD90, THY1 (gene 7070); assay: BSK_BF4T_CD90: BioMAP Diversity Plus: BF4T Assay for CD90 Biomarker Activity (AID 2284262); details: primary human bronchial epithelial cells with fibroblasts
How it was run: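 CD90 levels by ELISA after 24 h treatment of human bronchial epithelial cell/dermal fibroblast cultures, analysed versus DMSO. Overt cytotoxicity checked in parallel cultures by sulforhodamine B staining.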

Measured: AC50

FC(F)(Br)C(F)(F)C(F)(F)C(F)(F)C(F)(F)C(F)(F)Br
not listed: [18] | [19] | [20]
inactive: all other assays above

FC(F)(F)C(F)(F)C(F)(F)C(F)(F)C(F)(F)C(F)(F)CCS
active: [4] 10.9 µM | [15] 0.876 µM
inactive: [1] | [2] | [4] | [5] | [6] | [7] | [9] | [10] | [11] | [12] | [13] | [14] | [15] | [16] | [17]

O=S(=O)(OCC(F)F)C(F)(F)F
not listed: [3] | [20]
inactive: all other assays above

FC(F)(F)C(F)(F)C(F)(F)C(F)(F)C(F)(F)C(F)(F)C(F)(F)C(F)(F)F
not listed: [3] | [20]
inactive: all other assays above

CC(C)(C)C(=O)CC(=O)C(F)(F)C(F)(F)C(F)(F)F
not listed: [3] | [8] | [18] | [19]
inactive: all other assays above

FC(F)(F)C(F)(F)C(F)(F)CI
not listed: [3] | [19] | [20]
inactive: all other assays above
